Results reported in PubChem BioAssay (NCATS).

Experiment: qHTS profiling of the MIPE4 collection as inhibitors of Plasmodium falciparum (HB3) proliferation (AID 743347);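 further: plate controls were DMSO vehicle wells for no effect and artemisinin wells for full effect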
Conditions: P. falciparum HB3 in erythrocytes, SYBR Green DNA, 72 h; at 28.5 µM (top of the series) unless noted
Summary of the method: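 Parasite DNA was quantified by SYBR Green I fluorescence (ex 485, em 535 nm) after overnight lysis in saponin/Triton buffer at room temperature. Cultures at 0.3% parasitemia and 2.5% hematocrit were first exposed to compound for 72 h at 37 C; signals were normalised to artemisinin (0.29 uM) and vehicle wells.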

Going from `NC1CCC(Nc2nc(Nc3ccc(C(=O)N4CCCCC4)cc3)c3ncn(-c4cccc(F)c4)c3n2)CC1` (stereo unspecified) to `CN(C)C1CCN(C(=O)c2ccc(NC(=O)Nc3nc(N4CCOCC4)nc(N4CCOCC4)n3)cc2)CC1`, the growth, % of control falls from 71.8% to 4.82%.

First: Cc1ccn(-c2ccc(-c3ncco3)cc2)c(=O)c1-c1ccc2nc(N)ncc2c1
Second: COc1ccc(-c2coc3cc(O)ccc3c2=O)cc1
The growth, % of control of the first is lower: 72.3% for the first, 92.8% for the second.

Going from `N#Cc1ccc(NC(=O)Nc2ccccc2Br)c2n[nH]nc12` to `CC(C(=O)O)c1ccc(-c2ccccc2)c(F)c1` (stereo unspecified), the growth, % of control rises from 7.81% to 96%.

First: COc1ccc2cccc(CCNC(C)=O)c2c1
Second: Cc1c[nH]c(C=C2C(=O)Nc3ccccc32)c1CCC(=O)O
The growth, % of control of the first is higher: 41% for the first, 37.7% for the second.

Going from `NC(=O)NN=Cc1ccc([N+](=O)[O-])o1` to `Cc1nnc(C(C)C)n1C1C[C@H]2CC[C@@H](C1)N2CC[C@H](NC(=O)C1CCC(F)(F)CC1)c1ccccc1` (stereo partly specified), the growth, % of control rises from 13.3% to 92.4%.

In the case of `O=C(O)c1c(Cl)c(Cl)c(Cl)c(Cl)c1-c1c2cc(I)c(=O)c(I)c-2oc2c(I)c(O)c(I)cc12`, the growth, % of control was 88.8%.
